In PubChem BioAssay (NCATS):
Results filed as inconclusive are left out. A number with no mark means an inactive call. The source made the active and inactive calls. Calls come from the whole dose curve; as a rule, active = well fitted inhibition curve with a large enough effect; inconclusive = small, poorly fitted or top-dose-only effect; inactive = flat fitted curve, though single readings scatter.

test: P-glycoprotein substrates identified in KB-8-5-11 adenocarcinoma cell line, qHTS therapeutic library screen (AID 1346987); details: KB-8-5-11 (P-gp overexpressing) viability, CellTiter-Glo, 72 h; series mostly up to 44.5 µM; activity change, negative = cytotoxicity: at the top concentration; note: nearly all actives have a fitted effect of over 65% in size
In short: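 KB-8-5-11, a colchicine-selected P-gp-overexpressing KB-3-1 subline, was grown without colchicine for the assay. Cells were seeded at 500 cells/well, dosed in concentration-response and incubated 72 h at 37 degree C, 5% CO2. Viability was read by CellTiter-Glo luminescence.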
% is set by controls: 0 for no effect and ±100 for the full control effect.

| Compound | activity change, negative = cytotoxicity | outcome |
| --- | --- | --- |
| Cc1oc2nc3c(c(NC(=O)CN4CCCC4=O)c2c1C)CCCC3 | 2.3% | – |
| Cc1sc(C)c(C(=O)NC2(c3ccc(C(=O)O)cc3)CC2)c1Cc1ccc(C(F)(F)F)cc1 | -2.04% | – |
| CCOC(=O)CSc1nc2c(sc3ccccc32)c(=O)n1CCCN1CCCC1 | -20.7% | – |
| CC12CC34CC(O)C5C(CO)(CO)CC(=O)CC5(C)C3CC1C2C4 (configuration not stated) | -1.11% | – |
| COc1ccc(C2C(C(=O)O)C(C(=O)O)C2c2ccc(OC)cc2O[C@@H]2O[C@H](CO)[C@@H](O)[C@H](O)[C@H]2O)c(O[C@@H]2O[C@H](CO)[C@@H](O)[C@H](O)[C@H]2O)c1 (some centres not stated) | -2.15% [at 17.3 µM] | – |
| Cc1nnc(-c2sc(NC(=O)[C@H](C(C)C)n3c(=O)[nH]c4ccccc4c3=O)nc2C)o1 | 6.71% | – |
| CC(=O)OC1C(C)C2C(OC3OC(CO)C(O)C(O)C3O)OC=C(C(=O)O)C2C1OC(=O)c1ccccc1 (configuration not stated) | – | inactive [at 17.3 µM] |
| C=C(C)[C@@H]1CC[C@]2(C(=O)O)CC[C@]3(C)[C@H](CCC4[C@@]5(C)CCC(=O)C(C)(C)C5C(O)C[C@]43C)C12 (some centres not stated) | -6.89% [at 17.3 µM] | – |
| C/C(=C\CCC(C)C1CC(O)C2(C)C3CCC4C(C)(C)C(OC5OCC(O)C(O)C5O)CCC45CC35CC(O)C12C)C(=O)O (configuration not stated) | – | inactive [at 17.3 µM] |
| CN[C@H](CNC(=O)N1CCC[C@@H]([C@@H](OCCNC(=O)OC)c2cccc(Cl)c2)C1)C[C@H]1CCCOC1 | – | inactive |
| C/C=C(/C)C(=O)OC1C(OC(C)=O)C23C(O)OC4(CCC5C6(C)CCC(OC7OC(C(=O)O)C(O)C(OC8OC(CO)C(O)C(O)C8OC8OC(C)C(O)C(O)C8OC8OCC(O)C(O)C8O)C7OC7OC(CO)C(O)C(O)C7O)C(C)(C)C6CCC5(C)C4(C)CC2OC(C)=O)C3CC1(C)C (configuration not stated) | – | inactive [at 9.29 µM] |
| O=C(Cc1ccccc1)OC[C@H]1O[C@H](O[C@H]2O[C@H](CO)[C@@H](O)[C@H](O)[C@H]2O)[C@H](O)[C@@H](O)[C@@H]1O | – | inactive [at 17.3 µM] |
| CC1(C)CC[C@]2(C(=O)O)[C@H](O)C[C@]3(C)C(=CCC4[C@@]5(C)CC[C@H](O[C@@H]6OC[C@@H](O)[C@H](O)[C@H]6O)[C@@](C)(C(=O)O)C5CC[C@]43C)[C@@H]2C1 (some centres not stated) | – | inactive [at 17.3 µM] |
| CC1CCC2C(C)(C)C(O)C(O)CC2(C)C12Cc1c(O)cc(CO)c(C=O)c1O2 (configuration not stated) | 5.06% [at 17.3 µM] | – |
| COc1cc(C)c(C(=O)NC2C(C)OC(OC3CCC(C)C4C3C=C(C)C3/C(C)=C\CC/C(C)=C/C5(C)C=C(C(=O)O)C(C)CC56OC(=O)/C(=C(\O)C34C)C6=O)C(O)C2(C)O)c(O)c1 (configuration not stated) | – | inactive [at 9.29 µM] |
| CC1(C)CC[C@]2(C(=O)O[C@@H]3O[C@H](CO[C@@H]4O[C@H](CO)[C@@H](O)[C@H](O)[C@H]4O)[C@@H](O)[C@H](O[C@@H]4O[C@H](CO)[C@@H](O)[C@H](O)[C@H]4O)[C@H]3O)[C@H](O)C[C@]3(C)C(=CCC4[C@@]5(C)CC[C@H](O[C@@H]6OC[C@@H](O)[C@H](O)[C@H]6O)[C@@](C)(C(=O)O)C5CC[C@]43C)[C@@H]2C1 (some centres not stated) | – | inactive [at 9.29 µM] |
| CC(=O)/C=C/[C@H]1[C@](C)(O)[C@@H](O)[C@H](O)C2C(C)(C)CCC[C@@]21C (some centres not stated) | -13.4% | – |
| COc1cc(C2OCC3(O)C(c4ccc(O[C@@H]5O[C@H](CO)[C@@H](O)[C@H](O)[C@H]5O)c(OC)c4)OCC23O)ccc1O (some centres not stated) | 1.88% [at 17.3 µM] | – |
| C[C@@H]1O[C@@H](O[C@H]2[C@H](OC(=O)[C@]34CCC(C)(C)C[C@H]3C3=CCC5[C@@]6(C)CC[C@H](O[C@@H]7O[C@H](CO[C@@H]8OC[C@H](O)[C@H](O)[C@H]8O)[C@@H](O)[C@H](O)[C@H]7O)C(C)(C)C6CC[C@@]5(C)[C@]3(C)C[C@H]4O)OC[C@@H](O)[C@@H]2O)[C@H](O)[C@H](O[C@@H]2OC[C@](O)(CO)[C@H]2O)[C@H]1O[C@@H]1OC[C@H](O)[C@H](O[C@@H]2OC[C@@H](O)[C@H](O)[C@H]2O)[C@H]1O (some centres not stated) | 5.27% [at 9.29 µM] | – |
| CC1=C(C)C(=O)OC(C(C)C2C(O)CC3C4C5OC5C5(O)CC(OC6OC(CO)C(OC7OC(C)C(O)C(O)C7O)C(O)C6O)CC(O)C5(C)C4CCC32C)C1 (configuration not stated) | 0.543% [at 17.3 µM] | – |
| CC(=O)c1ccc(O[C@@H]2O[C@H](CO[C@@H]3OC[C@@H](O)[C@H](O)[C@H]3O)[C@@H](O)[C@H](O)[C@H]2O)cc1 | 7.02% [at 17.3 µM] | – |
| CC1OC(OC2C(OC3C(O[C@H]4CC[C@@]5(C)C(CC[C@]6(C)C5CC=C5C7CC(C)(C)CC(O)[C@]7(C)CC[C@]56C)C4(C)C)OC(C(=O)O)C(O)C3O)OCC(O)C2O)C(O)C(O)C1O (some centres not stated) | – | inactive [at 9.29 µM] |
